An excerpt weighted towards active compounds, which were near 2.2% of everything screened.
EWS-Fli inh = EWS/Fli transcriptional activity inhibition. inhibition, % at 12.6 µM. AID 651661. hit rate 0.67% among 350,000. A673 NR0B1-luciferase reporter, viability-normalised;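 active = mean inhibition of at least 50% after viability correction, with every replicate also passing that limit; inconclusive = mean reaches 50% but only one of two replicates passes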;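 also: firefly luciferase signal divided by Alamar Blue viability fluorescence both relative to DMSO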
LGR2 antag = inhibitors of bursicon-induced Drosophila LGR2 receptor cAMP signaling; HEK293 LGR2, CRE-luciferase, bursicon-stimulated, 4 h; inhibition, % at 9.99 µM; hit rate 0.35% among 380,000; AID 720647;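 active = drop in luminescence signal, shown as inhibition above about 50% in the replicate tests, limit read from the data, passing the limit was not always enough; inconclusive = probably only some replicates passing the limit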;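 also: agonist challenge used bursicon conditioned medium at about half maximal strength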
Shn3 inh set2 = reduces Shn3 3'UTR luciferase signal in osteoblasts; Clone20 osteoblast Shn3 3'UTR firefly luciferase, 24 h; inhibition, % at 12.5 µM; hit rate 0.52% among 360,000; AID 588674;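 active = mean inhibition of at least 75% with every replicate also reaching 75%; inconclusive = mean inhibition at least 75% but some replicate below; inactive = mean inhibition below 75%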;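 also: 0% = median of neutral control wells and 100% = pilot-screen positive control compound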
MITF TRPM1 inh = inhibitors of MITF-driven TRPM1 promoter in melanoma cells; SK-MEL-5 TRPM1 promoter luciferase, 24 h; inhibition, % at 12.5 µM; hit rate 0.83% among 330,000; AID 488899;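 active = mean inhibition across replicates of 60% or more, whatever share of single replicates reaches that level; inconclusive = some that reach 60%, reason not given; inactive = mean inhibition across replicates below 60%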
EBV LMP1 NFkB = reduces LMP1-driven NF-kappaB luciferase signal; LMP1-induced NF-kappaB luciferase reporter cells, luminescence; hit rate 0.69% among 350,000; inhibition, % at 12.5 µM; in the data active = inhibition above about 41%; inconclusive = no clear call, values can overlap the other calls;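 also: 0% = neutral control wells and 100% = reference inhibitor control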
PAX8 reporter = PAX8 transcriptional activity inhibition. RMG-I TPO-luciferase reporter, SteadyGlo, 24 h. inhibition, % at 12.6 µM. hit rate 1.2% among 360,000;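 active = mean replicate inhibition at least 60% with every replicate also reaching 60%; inconclusive = only one of the two criteria is met; inactive = mean below 60% and not all replicates reaching 60%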;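 also: luciferase light reporting Pax8 driven TPO promoter activity; plate controls were median of neutral control wells for no effect and mitoxantrone controls for full effect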
* hit, by the source's call; ? = inconclusive; · = not tested or not shown.

SMILES | EWS-Fli inh | LGR2 antag | Shn3 inh set2 | MITF TRPM1 inh | EBV LMP1 NFkB | PAX8 reporter
CCCNC(=O)C[C@H]1CC[C@@H]2[C@@H](COc3ccc(NC(=O)c4ccc(Cl)cc4)cc3C(=O)N2C)O1 | -33.9 | 3.4 | · | · | · | 10.5
O=C(Cn1ncc(Cl)c(Cl)c1=O)N1CCN(Cc2ccccc2)CC1 | 66.6* | 103.8* | 61.2 | 98.5* | 88.4* | 73.3*
C[C@@H]1CN([C@H](C)CO)C(=O)c2cccc(NC(=O)Nc3cccc4ccccc34)c2O[C@@H]1CN(C)S(=O)(=O)c1ccc(Cl)cc1 | -2.0 | -13.9 | · | · | · | 84.3*
Cc1ccccc1-c1ccc2c(c1)O[C@@H](CN(C)C(=O)Nc1ccc(C(F)(F)F)cc1)[C@@H](C)CN([C@H](C)CO)S2(=O)=O | 9.1 | 8.2 | · | · | · | -27.6
COC(=O)C1=C(C)N(Cc2ccccc2)C(=NCCc2cccnc2)N[C@H]1c1ccccc1 | · | · | 15.0 | -8.9 | 2.8 | ·
O=C(C[C@H]1CC[C@@H](NC(=O)NC2CCCCC2)[C@@H](CO)O1)NCc1ccc(Cl)cc1 | -4.4 | -11.2 | · | · | · | -3.9
COc1ccc(-n2cc(-c3ccc(OC(F)F)cc3)[n+]3c2CCCCC3)cc1 | 5.3 | -3.6 | 62.5 | 26.1 | 8.4 | 86.3*
COc1ccc(Nc2cc3n(c(=O)n2)CCc2cc(OC)c(OC)cc2-3)cc1 | -9.0 | -31.5 | -5.0 | -41.5 | 12.5 | 16.1
Cc1ccc(C(=O)CSc2nnnn2C(C)C)c(C)c1 | · | · | 22.1 | 3.1 | 45.9* | 1.6
O=c1c2ccccc2cnn1CCOc1ccccc1 | · | 86.4* | 58.2 | 58.4 | 74.1* | ·
CCSc1nc2ccccc2n1C(=O)/C=C/c1ccc(OC)c(OC)c1 | · | ? | 95.8* | 75.9* | 82.3* | 64.1*
Cc1ccccc1CSCC(=O)N1CCN(c2ccccc2)CC1 | -5.8 | · | 11.3 | -8.8 | -2.2 | 12.3
O=C(NCC1CCCCC1)[C@H]1[C@H](CO)[C@H]2Cn3c(ccc(-c4cncnc4)c3=O)[C@@H]1N2 | -7.4 | -1.4 | · | · | · | 3.1
CN=c1scc(-c2ccco2)n1/N=C/c1ccc(O)c(O)c1 | 15.1 | -3.0 | 90.1* | 1.5 | -55.0 | -66.0
CN1CCN(C(=O)C[C@H]2CC[C@H]3[C@H](COc4ccc(NC(=O)C5CCCC5)cc4C(=O)N3C)O2)CC1 | 0.4 | -11.1 | · | · | · | -21.5
Cc1ccccc1-c1ccc([C@@H]2[C@H](CO)N3CCCCN(C(=O)NC4CCCC4)C[C@@H]23)cc1 | 11.5 | 25.7 | · | · | · | 2.1
Cc1noc(C)c1NC(=O)Nc1ccc2c(c1)CC(=O)N([C@@H](C)CO)C[C@H](C)[C@@H](CN(C)C(=O)NC(C)C)O2 | -6.1 | 24.8 | · | · | · | -11.9
CN1[C@@H]2c3ccc(-c4ccccc4)c(=O)n3C[C@H]1[C@H](CO)[C@H]2C(=O)NC1CCCCC1 | -1.3 | -5.5 | · | · | · | 10.4
C[C@@H]1CCCCO[C@H](CN(C)Cc2ccc3c(c2)OCO3)[C@H](C)CN([C@@H](C)CO)C(=O)c2cc(NC(=O)Nc3ccc(C(F)(F)F)cc3)ccc2O1 | 75.4* | 13.1 | · | · | · | 62.6*
CO[C@H]1CN(C)C(=O)c2ccc(NS(=O)(=O)CC(F)(F)F)cc2OC[C@H](C)N(CCC(F)(F)F)C[C@@H]1C | 41.2 | 3.8 | · | · | · | -5.6
COc1cccc(CC(=O)NNC(=O)c2ccc3c(c2)OCO3)c1 | 5.2 | 3.3 | 10.1 | -2.2 | 45.3* | 8.3
COc1ccc(C=CC(=O)c2ccc(OCc3ccccc3)c(OC)c2)cc1OC | 0.7 | 0.5 | -14.6 | · | 7.5 | 22.8
CCn1c(/C=C/Nc2ccccc2)[n+](CC)c2ccc(Cl)cc21 | · | -2.4 | 45.6 | -6.1 | 5.8 | 7.9
C[C@H]1CCCCO[C@H](CN(C)S(=O)(=O)c2cn(C)cn2)[C@@H](C)CN([C@@H](C)CO)C(=O)c2cc(N(C)C)ccc2O1 | -1.2 | 6.8 | · | · | · | -3.0
COc1ccc(S(=O)(=O)N(C)C[C@@H]2Oc3cc(C#CC4CC4)ccc3S(=O)(=O)N([C@H](C)CO)C[C@H]2C)cc1 | 31.2 | 7.4 | · | · | · | ·
SMILES | EWS-Fli inh | LGR2 antag | Shn3 inh set2 | MITF TRPM1 inh | EBV LMP1 NFkB | PAX8 reporter
COc1ccc(CN(C)C[C@H]2OCCCC[C@@H](C)Oc3ccc(NC(=O)Nc4ccc(C(F)(F)F)cc4)cc3C(=O)N([C@H](C)CO)C[C@H]2C)cc1 | 56.1* | · | · | · | · | 40.5
CC(=O)NC(c1cc(Cl)c2cccnc2c1O)C(C)C (configuration not stated) | 13.8 | 24.2 | 85.7* | 29.3 | 22.6 | 26.6
COc1cccc(Nc2nc(N)nc(CCl)n2)c1 | 58.6* | -40.4 | · | -27.6 | -20.1 | 97.0*
COc1ccc(S(=O)(=O)Nc2ccc3c(c2)C(=O)N([C@@H](C)CO)C[C@H](C)[C@@H](CN(C)C(=O)Nc2ccc(F)cc2)OCCCC[C@H](C)O3)cc1 | -4.4 | -19.2 | · | · | · | 84.7*
CCCn1c(/N=C/c2cc(OC)ccc2O)nc2ccccc21 | · | · | 19.3 | -4.5 | -18.2 | ·
COC(=O)c1cc2n(n1)CCN(Cc1ccccc1Cl)C2=O | · | · | -2.8 | -8.1 | 69.6* | ·
CCCc1sc(N/N=C/c2ccccn2)nc1-c1ccc(F)cc1 | · | · | 76.8 | 62.8* | 63.2* | ·
CCN1CCN(Cc2ccc(NC(=O)c3ccc(C)c(/C=C/c4cnc(Nc5cc(N6CCNCC6)nc(C)n5)cn4)c3)cc2C(F)(F)F)CC1 | · | · | 96.3* | 98.2* | 69.2* | ·
CCC(=O)Nc1ccc2c(c1)OC[C@H](C)N(Cc1ccccc1C(=O)O)C[C@H](C)[C@@H](OC)CN(C)C2=O | 3.2 | -3.4 | · | · | · | -22.5
COC(=O)C[C@H]1CC[C@H]2[C@H](COc3ccc(NC(=O)c4ccccc4OC)cc3C(=O)N2C)O1 | -1.0 | -9.1 | · | · | · | 22.9
C[C@@H]1CN([C@@H](C)CO)C(=O)c2cc(C3=CCCC3)cnc2O[C@H]1CN(C)C(=O)C1CCC1 | -1.2 | -3.7 | · | · | · | ·
COc1ccc(NC(=O)c2cc3c(Cl)nc4ccccc4c3s2)c(OC)c1 | -10.0 | -4.3 | 0.0 | 10.7 | 4.9 | 15.3
CC[n+]1ccc(/C=C/c2ccc(N(C)C)cc2)c2ccccc21 | 58.4* | 16.2 | 88.0* | 88.3* | ? | 94.6*
COc1ccc(NC(=O)Nc2ccc3c(c2)C(=O)N([C@@H](C)CO)C[C@H](C)[C@@H](CN(C)Cc2ccc(C(F)(F)F)cc2)OCCCC[C@H](C)O3)cc1 | 6.6 | -5.4 | · | · | · | 48.2
Cc1ccc(S(=O)(=O)Nc2ccc3c(c2)C(=O)N([C@H](C)CO)C[C@H](C)[C@@H](CN(C)S(=O)(=O)c2cccs2)OCCCC[C@H](C)O3)cc1 | 7.8 | 9.1 | · | · | · | 77.2*
O=C(CSc1nnc(NC(=O)c2ccccc2)s1)NCc1ccco1 | · | -0.1 | -45.2 | -5.0 | 7.0 | -45.8
Cc1cc(/C=C(\C#N)C(=O)N2CCOCC2)c(C)n1C1CCCC1 | 8.3 | 52.3* | -38.6 | 8.5 | 20.1 | -75.4
Cc1nc(N/N=C/c2ccccn2)sc1C | ? | 102.3* | · | · | · | 72.9*
CC1CCCC(NC(=O)NC(=O)CCl)C1C (configuration not stated) | 8.4 | 6.4 | -1.4 | 71.1* | 10.3 | 13.9
CN(C)CCCN(C(=O)CCOc1ccccc1)c1nc2c(F)cccc2s1 | 14.8 | 15.8 | 9.2 | 16.4 | 33.9 | 87.4*

From PubChem
